Assay results: PubChem BioAssay (NCATS)
Results filed as inconclusive are left out. Where a call stands in place of a potency, no number is given. Activity calls are given as the source filed them. Calls follow the shape of the dose curve; as a rule, active = well fitted inhibition curve with a large enough effect; inconclusive = small, poorly fitted or top-dose-only effect; inactive = flat fitted curve, though single readings scatter.

Legend:
[1] = molecular target: Voltage-gated inwardly rectifying potassium channel KCNH2 (Homo sapiens) (UniProt Q12809); test: qHTS Assay for Small Molecule Inhibitors of the Human hERG Channel Activity (AID 588834); conditions: U2OS BacMam hERG, FluxOR thallium flux fluorescence; series mostly up to 46.1 µM;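 also: lower thallium flux fluorescence means stronger hERG block; nearly all actives have a fitted effect of over 50% in size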; also: potency is read from the fitted curve at half-maximal effect
Outline: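 Homogeneous FluxOR thallium flux assay using hERG-expressing U2OS cells (BacMam). Compound treatment about 10 minutes preceded stimulation; reduced fluorescence taken as channel block.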

[2] = molecular target: Luciferin 4-monooxygenase (Photinus pyralis) (UniProt P08659); test: Biochemical firefly luciferase enzyme assay for NPC (AID 624030);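 also: purified P. pyralis luciferase at 10 nM with luciferin and ATP substrate; nearly all actives have a fitted effect of over 70% in size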; conditions: purified P. pyralis luciferase, luminescence, 5 min; series mostly up to 58.6 µM
Outline: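 Purified P. pyralis luciferase at 10 nM in 50 mM Tris Acetate (final), luminescence read within 5 minutes of enzyme addition to compounds. Activity normalised to PTC124 versus DMSO; concentration-response curves classed by r2, magnitude and activity.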

Chain of Voltage-gated inwardly rectifying potassium channel KCNH2 (Homo sapiens) (Q12809 whole entry, looked up): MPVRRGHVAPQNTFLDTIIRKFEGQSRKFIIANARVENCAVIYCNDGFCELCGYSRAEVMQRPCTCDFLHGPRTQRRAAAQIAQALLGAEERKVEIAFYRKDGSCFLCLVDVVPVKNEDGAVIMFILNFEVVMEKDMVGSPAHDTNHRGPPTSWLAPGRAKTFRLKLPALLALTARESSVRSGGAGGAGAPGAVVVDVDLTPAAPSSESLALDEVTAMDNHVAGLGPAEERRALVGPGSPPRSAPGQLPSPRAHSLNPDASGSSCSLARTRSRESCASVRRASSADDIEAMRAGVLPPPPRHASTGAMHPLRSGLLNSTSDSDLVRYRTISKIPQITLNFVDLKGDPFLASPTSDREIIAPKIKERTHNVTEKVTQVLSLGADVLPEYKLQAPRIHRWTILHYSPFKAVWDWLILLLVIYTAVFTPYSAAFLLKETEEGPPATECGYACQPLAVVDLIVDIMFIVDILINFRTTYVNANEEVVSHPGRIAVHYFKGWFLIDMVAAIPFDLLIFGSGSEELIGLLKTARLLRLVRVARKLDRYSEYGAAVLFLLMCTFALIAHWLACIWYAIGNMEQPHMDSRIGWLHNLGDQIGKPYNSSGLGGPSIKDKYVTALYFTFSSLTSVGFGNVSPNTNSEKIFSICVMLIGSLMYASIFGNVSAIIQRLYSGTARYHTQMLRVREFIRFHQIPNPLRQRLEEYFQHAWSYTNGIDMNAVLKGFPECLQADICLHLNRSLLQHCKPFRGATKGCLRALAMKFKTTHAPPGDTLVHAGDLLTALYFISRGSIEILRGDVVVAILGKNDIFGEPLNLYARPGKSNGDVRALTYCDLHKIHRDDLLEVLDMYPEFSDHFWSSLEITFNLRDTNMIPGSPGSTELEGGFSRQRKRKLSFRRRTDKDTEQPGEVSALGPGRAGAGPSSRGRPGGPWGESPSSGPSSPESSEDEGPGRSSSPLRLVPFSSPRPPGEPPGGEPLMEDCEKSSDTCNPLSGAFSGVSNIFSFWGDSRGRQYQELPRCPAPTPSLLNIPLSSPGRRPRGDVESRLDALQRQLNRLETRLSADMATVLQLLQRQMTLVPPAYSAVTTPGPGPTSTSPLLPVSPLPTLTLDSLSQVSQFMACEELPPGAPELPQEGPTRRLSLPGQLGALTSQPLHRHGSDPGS
Chain of Luciferin 4-monooxygenase (Photinus pyralis) (P08659 whole entry, looked up): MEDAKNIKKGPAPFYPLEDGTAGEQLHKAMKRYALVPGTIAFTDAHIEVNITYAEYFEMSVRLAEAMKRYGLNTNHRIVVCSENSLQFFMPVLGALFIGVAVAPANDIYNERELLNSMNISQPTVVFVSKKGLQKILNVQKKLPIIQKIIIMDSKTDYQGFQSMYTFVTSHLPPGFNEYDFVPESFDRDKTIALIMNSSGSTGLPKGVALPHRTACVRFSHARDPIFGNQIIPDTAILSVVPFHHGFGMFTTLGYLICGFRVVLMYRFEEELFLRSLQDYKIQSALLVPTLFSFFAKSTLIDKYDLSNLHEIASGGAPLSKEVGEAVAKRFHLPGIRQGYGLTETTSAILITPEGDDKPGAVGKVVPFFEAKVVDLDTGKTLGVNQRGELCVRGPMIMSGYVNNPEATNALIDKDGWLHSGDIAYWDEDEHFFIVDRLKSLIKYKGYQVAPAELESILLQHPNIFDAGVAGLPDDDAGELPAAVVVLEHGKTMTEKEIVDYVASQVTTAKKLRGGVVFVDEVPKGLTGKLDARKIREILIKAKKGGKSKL

Structure (SMILES) | Potency [1] | Potency [2]
CCN(CC)CCOC(=O)C1(c2ccccc2)CCCC1 | inactive | inactive
O=C1C(O)=C(O)C(=O)C(O)=C1O | inactive | inactive
CC(C)Nc1cccnc1N1CCN(C(=O)c2cc3cc(NS(C)(=O)=O)ccc3[nH]2)CC1 | 8.91 µM (active) | inactive
